# Laboratory results: PubChem BioAssay AID651564 (Sanford-Burnham Center for Chemical Genomics, 2012)
# This is one part of the list. Unmarked numbers belong to inactive results. Active and inactive are the calls of the source. Cut-off read from the data, not from the text of the source: active = IC50 below about 80 µM; inactive = the rest.
# Assay: fluorescent counter-screen in isolated mitochondria, dose response, counter-screen for MPTP inhibitor project, biochemical, fluorescence, uHTS hits (AID 651564)
# Conditions: isolated mitochondria counterscreen, fluorescence read-out
row,SMILES,IC50
1,CC(Cc1ccccc1)NCCC(c1ccccc1)c1ccccc1 (stereo not drawn),18.7 µM (active)
2,COc1ccc(C2NCc3ccc4c(c3-n3cccc32)OCO4)cc1OC (stereo not drawn),> 80 µM
3,O=Cc1cn(Cc2ccc(F)cc2Cl)c2ccccc12,22.6 µM (active)
